KDM5B inh: Primary screen for KDM5B Histone Demethylases FDH-coupled qHTS; Lysine-specific demethylase 5B (Homo sapiens), Q9UGL1; KDM5B demethylase, FDH-coupled NADH fluorescence (FDH is formaldehyde dehydrogenase); Potency, µM (top dose mostly 57.7 µM), most hits filed as inhibitors; actives 2.6% (n = 220,000); AID 1347165, 2019; active means well fitted inhibition curve with a large enough effect; further: nearly all actives have a fitted effect of over 70% in size
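Here, H3K4me3 peptide (12.5 µM in substrate mix) is demethylated by KDM5BΔAP, 200 nM final, after 10 min compound exposure. Formaldehyde product is coupled through FDH (0.25 U/mL in mix) to NADH fluorescence; 30-min ΔRFU feeds dose-response curves.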
Each line names hits and unclear results; the compound was inactive in the other large screens. This excerpt belongs to a sample that is enriched for hits.

NC(=O)C1CCCN1C(=O)c1nn(-c2ccccc2)c(=O)c2ccccc12 (stereo not drawn)	none
COc1ccc(NC(=O)N2C[C@@H]3C[C@H](C2)c2ccc(NC(=O)c4cccs4)c(=O)n2C3)cc1	none
CC1CCCCC1NC(=O)CSc1ccc2c(c1)OCCCO2 (stereo not drawn)	none
O=C(Nc1ncc(-c2cccc(F)c2)c2c1OCC2)c1ccc(F)c(Cl)c1	KDM5B inh 22µM
O=C(CSc1nnc(-c2ccccc2)c(-c2ccccc2)n1)NC1CCCCC1	none
CCN1CCN(C(=O)c2ccc(-c3nnc4ccc(NC(=O)C5CCC5)cn34)cc2)CC1	KDM5B inh 20µM
O=C(NCc1cccc(C(F)(F)F)c1)c1n[nH]c2c1CCCC2	none
COc1ccccc1C(=O)NC[C@@H]1CC[C@H]2C[C@@H]1C2(C)C	none
CCOC(=O)c1ccsc1NC(=O)Cn1nnc(-c2ccccc2)n1	none
CC(=O)Nc1ccc(SC(C)C(=O)N(C)c2ccccc2)cc1 (stereo not drawn)	none
Cc1ccc(C(=O)N2CCc3cc(CNC(=O)COc4ccccc4)ccc32)cc1	none
Cc1ccc2c(COC(=O)CCc3ccc4c(c3)OCO4)cc(=O)oc2c1	none
CNC(=O)c1cccc(-c2cnc3[nH]cc(CC(=O)NC4CCC4)c3c2)c1	none
N#CCCN(C(=O)CN1CCCC1c1ccc2c(c1)OCCO2)c1ccccc1F (stereo not drawn)	none
Cc1c(C#N)c(NC(=O)CN2CCNC(=O)C2)n(Cc2ccco2)c1C	none
Cc1ccc(-c2cnc(CCC(=O)NCCN3CCOCC3)o2)cc1C	none
O=C(Oc1ccc(Cl)cc1)c1ccc2ncsc2c1	none
N=C(N)COc1ccc(Cl)c(Cl)c1	none
CCOc1cc2c(cc1NC(=O)CC1CCCC1)OC(C)C2 (stereo not drawn)	none
c1ccc(-c2cnc(Nc3ccc4c(c3)OCCO4)c3c2CCO3)cc1	KDM5B inh 39.8µM
O=C(O)Cn1ccc2cc(OCC3CCN(C(=O)CCC(F)(F)F)CC3)cnc21	KDM5B inh 35.5µM
CCCc1noc(-c2ccn3c(CNC(=O)Cc4ccccc4Cl)nnc3c2)n1	KDM5B inh 14µM
CCOC(=O)c1cccc(NC(=O)N2CC[C@@H](CC(=O)NCCOC)[C@@H](CC)C2)c1	none
NC(=O)C(Sc1ccccc1F)c1ccccc1 (stereo not drawn)	none
CCn1nc(C(=O)OCc2cc(=O)oc3cc(O)ccc23)c2ccccc2c1=O	none
O=C(c1nc(-c2ccc(Cl)cc2Cl)c2cnccn12)N1CCOCC1	KDM5B inh 79µM
COc1ccccc1CNc1ccc2nnc(C)n2n1	none
Cc1occc1C(=O)Nc1ccccc1Oc1ccccc1	none
Cc1cc(NC(=O)CSc2ncc(-c3ccc(Cl)cc3)o2)ccc1F	none
CC1=C(C(=O)N2CCOCC2)C(c2cccc(F)c2)NC(=O)N1Cc1ccccc1 (stereo not drawn)	none
Cc1ccc(C(=O)NCCn2cccc2-c2nc(-c3ccccc3)no2)cc1F	none
O=C(Nc1ccc(Cl)cc1)N1CCN(c2cc(=O)n3nc(-c4ccco4)sc3n2)CC1	none
O=C(NCCCN1CCOCC1)c1ccc(N2CCOCC2)c([N+](=O)[O-])c1	none
Cc1ccc(S(=O)(=O)N2CCN(C(=O)c3cc4cc(C)ccc4nc3C)CC2)c(C)c1	none
O=C(O)Cn1ccc2cc(OCC3CCN(C(=O)C4CCCC4)CC3)cnc21	KDM5B inh 35.5µM
CCCCOc1ccc(NC(=O)COc2ccc(CC)cc2)c2cccnc12	none
CCCCCn1nc(C(=O)NCCC(=O)OC)c2ccccc2c1=O	none
Cc1cc(NC(=O)c2cnc3ccccc3n2)ccc1N1CCN(C)CC1	none
CS(=O)(=O)N1CCCN(C(=O)C2(c3ccccc3)CC2)c2ccccc21	none
CCN1CCC2(CC1)N=C(SCC(=O)Nc1ccc(F)c(Cl)c1)C(c1ccccc1)=N2	none
CC(C(=O)Nc1ccc2[nH]c(=O)[nH]c2c1)N(C)Cc1ccc(Cl)c(Cl)c1 (stereo not drawn)	none
CC(C)(C)c1ccc(NC(=O)O[C@@H]2CO[C@H]3[C@@H]2OC[C@@H]3Nc2nccc(C(C)(C)C)n2)cc1	none
O=C([C@@H]1C[C@H](Oc2ccccc2)CN1C(=O)CC1CCCC1)N1CCOCC1	none
COCCNC(=O)c1nc(-c2c(C)cccc2C)c2ccccn12	KDM5B inh 35.5µM
Cc1ccc(-c2cc(-c3ccc(C)cc3)[nH]n2)cc1	none
O=C(Nc1ncc(-c2cccc(F)c2)c2c1OCC2)c1ccncc1	none
Cn1cnnc1CC1CCN(C(=O)CN2CC(c3ccccc3)CC2=O)CC1 (stereo not drawn)	none
Cc1cccc(-c2noc([C@@H]3Cc4nc[nH]c4CN3C(=O)NC(C)C)n2)c1	KDM5B inh 8.91µM
O=C(CCCc1ccccc1)NCC(=O)N1CCN(c2ccccn2)CC1	KDM5B inh 28.2µM
Cn1c(=O)c2c(nc(NCc3ccco3)n2Cc2ccccc2Br)n(C)c1=O	none
Cc1noc(-c2ccn3c(CNC(=O)c4cccc5[nH]ccc45)nnc3c2)n1	KDM5B inh 25µM
COc1ccc(F)cc1C(=O)NCc1cc2n(n1)CCN(C(=O)N(C)C)C2	none
CC1CCCC(c2ccc(O)cc2)(c2ccc(O)cc2)C1 (stereo not drawn)	none
COC(=O)[C@@H]1Cc2c([nH]c3ccccc23)C(C)N1C(=O)c1ccccc1 (stereo partly drawn)	none
CN1CCC/C1=C\C(=O)c1ccccc1	none
O=C1N(CC2CCC2)CCCC12CCN(S(=O)(=O)N1CCOCC1)C2 (stereo not drawn)	none
O=C(CCC1CCCN(S(=O)(=O)c2ccccc2F)C1)NCc1cccs1 (stereo not drawn)	none
O=C(NC1CC(c2nnc(CO)n2C2CC2)C1)c1nc2ccccc2[nH]1 (stereo not drawn)	KDM5B inh 31.6µM
CS(=O)(=O)c1ccc(CN2C[C@H](O)C[C@H]2c2nc(-c3ccc4c(c3)OCO4)no2)cc1	none
CN(C)C(=O)Cc1c[nH]c2ncc(-c3cccnc3)cc12	none
COc1ccccc1-c1cc(C(=O)NCc2cccnc2)nn2cccc12	none
COc1cc(CNn2cnnc2)cc(Cl)c1OCc1ccccc1	none
COc1ccccc1N1CCN(C(=O)CSc2nnc3c(=O)n(-c4cccc(F)c4)ccn23)CC1	none
CN1CCN(c2ccc(C(=O)N3CCC(n4cnnc4)CC3)cc2)CC1	none
Cc1oc(-c2ccccc2F)nc1CS(=O)(=O)CC(=O)NCCCSC1CCCCC1	none
O=C(NCCCn1ccnc1)c1ccc(-c2ncc3cnc(-c4ccccc4)cn23)cc1	KDM5B inh 32µM
CC(C)(CC(=O)O)CC(=O)N1CCN2C(=O)c3cc(-c4ccc(Cl)cc4)ccc3NC(=O)[C@@H]2C1	none
O=C(Nc1ccc2[nH]ccc2c1)c1ccc(-c2ncc3cnc(C4=CCOCC4)cn23)cc1	none
O=C(c1ccc(S(=O)(=O)N2CCOCC2)cc1)N(c1ccc(Cl)cc1)C1C=CS(=O)(=O)C1 (stereo not drawn)	none
CCN(CCn1cccn1)C(=O)c1ccc2nc(-c3ccc(F)cc3)cn2c1	KDM5B inh 25µM
Cc1ccc(C)c(NC(=O)c2cc3c(N4CCSCC4)nc(C)cn3n2)c1	KDM5B inh 32µM
CN(CCC#N)C(=O)CSc1ncc(-c2ccc(Cl)cc2)o1	none
O=C(c1cccnc1)N1CCN(C(=O)c2nnn3c2COC(c2ccc(Cl)cc2)C3)CC1 (stereo not drawn)	none
N#Cc1ccc(CN2CCC3(CC2)OCCN(CCc2ccccc2)C3=O)cc1	none
Cc1ccc(NC(=O)Cn2c(=O)n(CCC(=O)N3CCc4ccccc4C3)c(=O)c3ccccc32)cc1	none
Cc1c(-c2ccc(F)cc2)[nH]c2ccc(CNC(=O)CCN3CCCO3)cc12	KDM5B inh 32µM
COCCNC(=O)C1Cn2cccc2C(=O)N1Cc1ccccc1 (stereo not drawn)	none
COc1cccc(CN(C(=O)c2oc3c(C)c(C)ccc3c2C)C2CCS(=O)(=O)C2)c1 (stereo not drawn)	none
COc1ccc(Cl)cc1C(=O)N1CCCN(c2cc(-c3ccccc3)[nH]n2)CC1	none
CNC(C)c1ccncc1 (stereo not drawn)	KDM5B inh 16µM
Cn1cc(-c2ccncc2)cc1C(=O)N1CCN(c2ccccc2Cl)CC1	none
Cc1nc(-c2cc3ccc(OCC(=O)NC4CC4)cc3oc2=O)cs1	none

Screening data: PubChem BioAssay, National Center for Advancing Translational Sciences (NCATS)
